From PubChem BioAssay AID743398 (Broad Institute, 2014)
Among all 300,000 compounds or so, about 3,600 (1.2%) were called active. Rule as the data show it: active = activation above about 30% (passing the limit was not always enough); inconclusive = no clear call, values can overlap the other calls. This excerpt belongs to a sample that is enriched for actives.

experiment: Wnt/beta-catenin pathway activators, primary screen, cell-based, plate reader, single point (AID 743398); conditions: Wnt/beta-catenin reporter cell assay, activator, at 9.35 µM, hits give high values;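 also: 0% = neutral control wells and 100% = positive control wells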

activation, inactive:
COc1ccc(NC(=O)c2sc(=O)n(Cc3ccc(S(=O)(=O)N(C)C)cc3)c2C)cc1 -1.18%
O=C(c1cc(COc2cccc(C(F)(F)F)c2)on1)N1CCSCC1 1.55%
O=C(NCCCNC(=O)c1ccccc1Cl)c1cnccn1 -1.92%
N/C(=N\OC(=O)Cc1ccc([N+](=O)[O-])cc1)c1ccccn1 1.55%
O=C(C(=O)N1CCC(c2ccccc2)CC1)c1ccccc1 -2.25%
O=C1Nc2ccccc2C1=NN=Cc1ccco1 0.126%
Cc1ccc(S(=O)(=O)N2CCN(C(=O)CSc3cc(C)ccc3C)CC2)c(C)c1 -0.764%
O=C(NCc1ccccc1)[C@@H]1CCCN1C(=O)[C@@H](NS(=O)(=O)c1ccc(F)cc1F)C1CCCCC1 -0.246%
O=[N+]([O-])c1cc(Br)c(O)c(/C=N/Nc2nc3ccccc3s2)c1 8.44%
COc1ccc(F)cc1S(=O)(=O)N1CCCCC1 -0.652%
C[C@@H]1ON(C)[C@H]2C[C@H]3c4cc(N5CCOCC5)ccc4CCN3C[C@@H]12 -0.66%
COC(=O)[C@]12CCCCC=C1N(Cc1ccc(Cl)cc1Cl)C(=O)[C@H](CC(=O)NCc1cccc3ccccc13)C2 -3.47%
O=C(/C=C/c1ccc(F)cc1)NCCNC(=O)/C=C/c1ccc(F)cc1 -1.4%
CN(CCc1ccccc1)C(=O)c1cccc(NC(=O)Cc2cccc(NC(=O)C3CCCN(C(=O)C4CCC4)C3)c2)c1 (centres undefined) -3.51%
Cc1[nH]c2ccccc2c1/C=N\NC(=O)Cn1nnc(-c2ccccc2)n1 -3.53%
COc1cccc(-c2cc3nc(NCCOc4ccccc4Cl)n(C)c(=O)c3s2)c1 0.348%
COc1ccccc1C(=O)N1O[C@]23C=C[C@]14C[C@@H](O)CC[C@]4(C)C2CC[C@]1(C)[C@@H]([C@H](C)/C=C/[C@H](C)C(C)C)CC[C@H]13 (some centres undefined) -2.64%
CCN1CCCC1CNC(=O)c1ccc2c(c1)NC(=O)/C(=C\c1ccccc1F)S2 (centres undefined) -0.637%
CCCn1c(N)c(C(=O)CSc2nnc(Cc3cccs3)n2C2CC2)c(=O)[nH]c1=O 0.611%
CCOC(=O)[C@]12CCCC=C1N(CCC1=CCCCC1)C(=O)[C@H](CC(=O)NCCCOC)C2 -3.04%
COC(=O)c1sccc1NC(=S)Nc1ccc(C)cc1 12.9%
COCCCn1c(C(=O)NC2CCCCC2)cc2c(=O)n3cccc(C)c3nc21 -1.3%
Oc1cccc2cc(-c3ccncc3)cnc12 4.6%
COC(=O)C(C)Oc1ccc2c(c1)O/C(=C\c1cccc(Br)c1)C2=O (centres undefined) -0.1%
CN(C)C(=O)c1ccc(NC(=O)COC(=O)c2cc3c(s2)CCCCC3)cc1 0.414%
CCOC(=O)C1(C)CCCN(C(=O)c2cccc(Cl)c2)C1 (centres undefined) -1.09%
CCCOc1ccc(F)cc1-c1cc(C(=O)Nc2ccc(F)cc2)[nH]n1 -2.71%
CC(C)NC(=O)N1Cc2cc(C(=O)NCC(F)(F)F)nc(-c3cccc(-c4cc5ccccc5o4)c3)c2[C@@H]1CCO -2.74%
CCOC(=O)[C@]12CCCC=C1N(CCC1=CCCCC1)C(=O)[C@H](CC(=O)NCCCCc1ccccc1)C2 -3.03%
CCN(CC)C(=O)C1=C(C)N(Cc2ccc(F)cc2)C(=O)C(CC(=O)NCc2cccc3ccccc23)C1 (centres undefined) -3.01%
Cc1c(C(=O)NCc2ccc(C#N)cc2)sc(=O)n1Cc1ccc(C(=O)N(C)C)cc1 -0.79%
CCc1noc(C)c1C(=O)Nc1nc2ccc(OC)cc2s1 9.85%
CCCN1C(=O)c2[nH]nc(-c3ccccc3)c2C1c1ccccc1 (centres undefined) 0.123%
CN1CCN(CCNC(=O)Nc2ccccc2[N+](=O)[O-])CC1 -0.54%
COc1ccc(OC)c(-c2csc(-c3cccs3)n2)c1 3.92%
CC1(C(=O)Nc2cccc3cccnc23)CCN1C(=O)CCC1CCCC1 (centres undefined) -4.88%
N#CCCN(C(=O)Nc1ccc(Cl)c(Cl)c1)C1CCCCC1 2.31%
Cc1ccc(NC(=O)Nc2cccnc2)cc1 8.59%
COc1cccc(C(=O)Nc2ccc(N3CCN(C(=O)c4ccco4)CC3)cc2)c1 -1.7%
O=C(NCCOc1ccccc1)c1ccccc1F 2.79%
COCc1[nH]nc2c1C(c1ccccc1)N(c1ccccc1)C2=O (centres undefined) -1.18%
COc1ccc(CNC(=O)c2ccc(-c3cccnc3)c3ccoc23)cc1OC -3.07%
CC(C)(C)Cc1c(C2CCCCC2)nc2ccc(Br)cn12 -1.26%
O=C(NCCC1=CCCCC1)c1ccc(Cl)c([N+](=O)[O-])c1 12.3%

activation, active:
Cc1csc(NC(=O)c2ccc(C)s2)n1 43.1%
NC(=O)COC(=O)/C=C/c1ccc2ccccc2n1 48.3%
COc1ccccc1OCC(=O)O/N=C(\N)c1ccccn1 55.9%
COc1ccc(CN2C(=O)C(C)S/C2=N/N=C/c2ccco2)cc1 (centres undefined) 39.6%
O=C(NC(=O)c1ccccc1)Nc1ccccc1O 40.2%
FC(F)(F)c1ccnc(Oc2ccc(C3=NCCS3)cc2)c1 50.4%
CC(C)(C)n1cnnc1Sc1ccc([N+](=O)[O-])cn1 37.4%
Cn1c(SCc2c(F)cccc2Cl)nnc1-c1cnccn1 41.7%
O=C(Nc1ccc2ccccc2c1[N+](=O)[O-])c1ccccc1 55.8%
O=C(CSc1nc2ccccc2[nH]1)c1cccs1 58.5%
